Targets with the largest changes are over-represented here; the source holds about 21,000 in all.
Compound: CC1Cc2ccccc2N1C(=O)C1CCCN(C1)C(=O)CCl (mixture of isomers) [TRIM25 ligand 11 (diastereomer mixture)]
Experiment: probe-labelled cysteine peptide fold change vs DMSO (competition) (log2 fold change); higher = less target engagement (more negative = stronger competition)
Conditions: THP-1, incubation time: 4 h
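Further: competitive chemoproteomic profiling in live THP-1 cells with an iodoacetamide desthiobiotin (IA-DTB) probe, comparing probe-labelled peptide intensities in compound-treated cells against DMSO-treated controls.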

Target	probe-labelled cysteine peptide fold change (10 µM)	probe-labelled cysteine peptide fold change (50 µM)
EEF1A1_P68104_411_FLKSGDAAIVDMVPGKPMCVESFSDYPPLGR (UniProt P68104)	0.947	1.14
FAM98B_Q52LJ0_220_INDALSCEYECR (UniProt Q52LJ0)	-0.00202	0.0911
EHHADH_Q08426_227+233_QHPGCLAQEACVR (UniProt Q08426)	0.147	0.0162
ELP3_Q9H9T3_456_CSEETFR (UniProt Q9H9T3)	0.298	0.202
EIF1_P41567_94_NICQFLVEIGLAKDDQLK (UniProt P41567)	-1.14	-0.0838
FUBP3_Q96I24_109_IQAESGCK (UniProt Q96I24)	0.00832	0.192
ENOSF1_Q7L5Y1_67_GTEVVVCAVNALAHHVLNK (UniProt Q7L5Y1)	-0.0438	0.0621
F2_P00734_407_WVLTAAHCLLYPPWDK (UniProt P00734)	0.631	0.154
EPRS_P07814_1301+1309_VACVQVVIIPCGITNALSEEDK (UniProt P07814)	-0.162	-0.139
EIPR1_Q53HC9_95_VLTCAAVWR (UniProt Q53HC9)	0.109	0.137
EXOC5_O00471_194_YHDLECQLIQEFTSAQR (UniProt O00471)	0.139	0.157
FRRS1_Q6ZNA5_107_NAEDLNGPPIGSFTLIDSEVSQLLTCEDIQGSAVSHR (UniProt Q6ZNA5)	0.66	0.341
FLNB_O75369_991_KVVPCLVTPVTGR (UniProt O75369)	-0.0645	-0.0535
FBN2_P35556_941_CELDTACPR (UniProt P35556)	0.213	0.26
ELP5_Q8TE02_151_LPCTTLCQVLHAVSHQDSCPGDSSSVGK (UniProt Q8TE02)	0.0565	0.114
FHL2_Q14192_275_GFLTERDDILCPDCGK (UniProt Q14192)	-0.0813	-0.0756
EDC4_Q6P2E9_838_ETCSTLAESPR (UniProt Q6P2E9)	-0.0668	-0.146
EIF3D_O15371_438_WTCCALLAGSEYLK (UniProt O15371)	-0.0143	0.0445
ECM1_Q16610_269_FSCFQEEAPQPHYQLR (UniProt Q16610)	0.855	0.858

Target	probe-labelled cysteine peptide fold change (10 µM)	probe-labelled cysteine peptide fold change (50 µM)
FH_P07954_434_LLGDASVSFTENCVVGIQANTER (UniProt P07954)	-0.504	-0.961
ETFDH_Q16134_387_LTFPGGLLIGCSPGFMNVPK (UniProt Q16134)	-0.688	-0.698
EIF3K_Q9UBQ5_87_CMIDQAHQEERPIR (UniProt Q9UBQ5)	0.0313	0.0963
FNBP1_Q96RU3_511_RQSGLYDSQNPPTVNNCAQDR (UniProt Q96RU3)	0.269	-0.0608
FAM241A_Q8N8J7_2_CSAGELLR (UniProt Q8N8J7)	0.306	0.559
EIF1B_O60739_69_FACNGTVIEHPEYGEVIQLQGDQRK<|>EIF1_P41567_69_FACNGTVIEHPEYGEVIQLQGDQRK (UniProt P41567+O60739)	-0.358	-0.022
FTH1_P02794_91_KPDCDDWESGLNAMECALHLEK (UniProt P02794)	0.166	0.847
EPHX2_P34913_232_VTGIQLLNTPAPLPTSCNPSDMSHGYVTVKPR (UniProt P34913)	0.149	-0.204
FAM111B_Q6SJ93_212_LCIYALK (UniProt Q6SJ93)	-0.05	-0.0141
FGD3_Q5JSP0_284_QEVCGNLTLQHHMLEPVQR (UniProt Q5JSP0)	0.0112	-0.0514
FECH_P22830_403_QLTLSCPLCVNPVCR (UniProt P22830)	0.0323	0.0221
EIF3M_Q7L2H7_52_GAEISEENSEGGLHVDLAQIIEACDVCLKEDDK (UniProt Q7L2H7)	0.0157	0.134
FAM111B_Q6SJ93_351_NYYFCSLPR (UniProt Q6SJ93)	-0.00273	0.026
EFTUD2_Q15029_476_IEHTYTGGVDSDLGEAMSDCDPDGPLMCHTTK (UniProt Q15029)	-0.11	-0.51
EXOSC8_Q96B26_60_LGNTTVICGVK (UniProt Q96B26)	0.0322	0.0231
FUBP3_Q96I24_366_CGLVIGK (UniProt Q96I24)	-0.0888	0.0606
F2_P00734_564_RGDACEGDSGGPFVMK (UniProt P00734)	0.606	0.325
FAR2_Q96K12_104+111_EDMQELLSCTNIIFHCAATVR (UniProt Q96K12)	0.0855	0.0839
FASN_P49327_2369_AKLTPGCEAEAETEAICFFVQQFTDMEHNR (UniProt P49327)	-0.0758	-0.005
